This passage reports binding signal results from PMC7862700, “An all-to-all approach to the identification of sequence-specific readers for epigenetic DNA modifications on cytosine”.

Common to all, as to experiment: DAPPL (digital affinity profiling via proximity ligation, sequencing); 10 mM Tris-HCl pH 7.5, 50 mM NaCl, 1 mM DTT, 4% glycerol, room temperature, 30 min; GST-TFs on glutathione beads, 16-mer random dsDNA library, 0.1% formaldehyde crosslink after washing; high values mean tight binding
What all share (conditions): protein: recombinant; tags: N-terminal GST; dsDNA, one strand shown

The target of one assay is ETV5 (Homo sapiens, UniProt P41161 1-510). Summed up: (§1)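 After expression in yeast as GST fusions, human transcription factors were bound to glutathione beads, DNA-barcoded and mixed with a tag-only sample. The pools were incubated with 200 nmole of a 16-mer random double-stranded DNA library in Tris/NaCl/DTT/glycerol buffer (30 min, room temperature), washed and crosslinked with 0.1% formaldehyde. Proximity ligation with BsaI/T4 ligase ran for 1 h at 37 °C, before PCR amplification and sequencing on an Illumina NextSeq500. Binding signal is a hexamer's read frequency for a factor divided by its frequency for the tag-only sample.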

Another assay deals with T1, SPIC (Homo sapiens, UniProt Q8N5J4 1-248).
T1 sequence: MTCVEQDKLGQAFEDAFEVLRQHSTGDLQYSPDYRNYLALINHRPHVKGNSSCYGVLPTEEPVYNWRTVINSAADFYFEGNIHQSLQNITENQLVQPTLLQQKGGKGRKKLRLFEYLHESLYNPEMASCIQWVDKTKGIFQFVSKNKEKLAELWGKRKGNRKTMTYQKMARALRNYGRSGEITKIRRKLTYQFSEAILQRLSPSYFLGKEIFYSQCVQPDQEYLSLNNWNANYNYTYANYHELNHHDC
The method in brief: as §1

In another assay the target is ELF4 (Homo sapiens, UniProt Q99607 1-663). The method in brief: as §1
For the next assay, the target named is ETV1 (Homo sapiens, UniProt P50549 1-477). The method in brief: as §1
The target of the next assay is T2, ERF (Homo sapiens, UniProt P50548 1-548).
T2 sequence: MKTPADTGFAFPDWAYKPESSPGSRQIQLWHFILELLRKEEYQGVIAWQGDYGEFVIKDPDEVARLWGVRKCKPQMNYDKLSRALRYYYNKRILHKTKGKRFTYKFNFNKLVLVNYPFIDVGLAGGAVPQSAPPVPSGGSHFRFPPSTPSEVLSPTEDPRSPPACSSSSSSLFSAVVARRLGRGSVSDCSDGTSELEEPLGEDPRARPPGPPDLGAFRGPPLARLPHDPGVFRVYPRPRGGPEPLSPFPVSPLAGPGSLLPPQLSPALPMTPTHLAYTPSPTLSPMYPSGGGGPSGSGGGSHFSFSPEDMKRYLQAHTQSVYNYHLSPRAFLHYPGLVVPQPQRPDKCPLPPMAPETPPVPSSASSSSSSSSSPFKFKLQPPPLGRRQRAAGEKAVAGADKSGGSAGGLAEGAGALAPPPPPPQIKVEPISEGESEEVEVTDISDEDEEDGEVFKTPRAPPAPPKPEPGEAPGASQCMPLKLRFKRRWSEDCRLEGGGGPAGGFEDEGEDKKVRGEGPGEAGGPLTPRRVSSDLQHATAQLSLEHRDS
Summed up:
as §1

A further assay has as its target T3, ETV3L (Homo sapiens, UniProt Q6ZN32 1-361).
T3 sequence: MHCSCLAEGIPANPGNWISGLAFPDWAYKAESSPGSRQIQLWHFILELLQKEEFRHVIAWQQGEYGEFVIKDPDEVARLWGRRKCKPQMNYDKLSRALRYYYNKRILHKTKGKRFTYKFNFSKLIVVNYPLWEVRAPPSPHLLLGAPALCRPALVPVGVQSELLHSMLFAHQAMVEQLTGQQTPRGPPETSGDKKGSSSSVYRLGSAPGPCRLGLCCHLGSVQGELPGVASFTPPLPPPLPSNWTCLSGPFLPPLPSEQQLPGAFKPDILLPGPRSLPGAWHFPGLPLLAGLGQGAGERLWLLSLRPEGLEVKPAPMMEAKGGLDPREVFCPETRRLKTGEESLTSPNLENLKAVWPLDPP
The method in brief: as §1

The next assay deals with T4, ETS2 (Homo sapiens, UniProt P15036 1-469).
T4 sequence: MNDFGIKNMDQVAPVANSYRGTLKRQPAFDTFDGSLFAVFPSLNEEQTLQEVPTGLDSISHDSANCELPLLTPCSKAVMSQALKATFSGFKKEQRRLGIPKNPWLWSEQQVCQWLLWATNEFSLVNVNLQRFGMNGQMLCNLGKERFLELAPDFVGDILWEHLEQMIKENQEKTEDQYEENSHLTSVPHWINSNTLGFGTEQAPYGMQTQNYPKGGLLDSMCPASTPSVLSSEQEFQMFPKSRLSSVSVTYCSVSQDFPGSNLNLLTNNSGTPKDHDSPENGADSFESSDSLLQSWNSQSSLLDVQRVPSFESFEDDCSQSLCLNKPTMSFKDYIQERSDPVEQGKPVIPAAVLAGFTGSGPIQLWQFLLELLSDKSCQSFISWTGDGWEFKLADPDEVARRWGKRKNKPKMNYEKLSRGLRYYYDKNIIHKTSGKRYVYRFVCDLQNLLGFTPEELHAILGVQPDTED
Summed up: as §1

The target of the next assay is T5, ELF5 (Homo sapiens, UniProt Q9UKW6-2 1-255).
T5 sequence: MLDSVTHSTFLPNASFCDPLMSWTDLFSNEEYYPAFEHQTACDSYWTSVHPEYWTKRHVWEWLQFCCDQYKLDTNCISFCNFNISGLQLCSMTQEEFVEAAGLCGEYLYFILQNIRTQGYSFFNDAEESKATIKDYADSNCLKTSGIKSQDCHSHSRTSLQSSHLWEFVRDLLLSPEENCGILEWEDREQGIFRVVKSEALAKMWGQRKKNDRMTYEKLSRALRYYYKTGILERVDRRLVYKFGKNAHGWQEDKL
Summed up:
as §1

The target in another assay is T6, ETV3 (Homo sapiens, UniProt P41162-2 1-143).
T6 sequence: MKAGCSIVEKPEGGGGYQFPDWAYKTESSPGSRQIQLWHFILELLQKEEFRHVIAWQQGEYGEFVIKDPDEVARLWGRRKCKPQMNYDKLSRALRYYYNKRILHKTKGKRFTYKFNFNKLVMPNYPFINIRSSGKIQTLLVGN
The method in brief: as §1

For the next assay, the target named is ETV6 (Homo sapiens, UniProt P41212 1-452). Summed up:
as §1

Sequence of ETV6 (P41212 whole entry): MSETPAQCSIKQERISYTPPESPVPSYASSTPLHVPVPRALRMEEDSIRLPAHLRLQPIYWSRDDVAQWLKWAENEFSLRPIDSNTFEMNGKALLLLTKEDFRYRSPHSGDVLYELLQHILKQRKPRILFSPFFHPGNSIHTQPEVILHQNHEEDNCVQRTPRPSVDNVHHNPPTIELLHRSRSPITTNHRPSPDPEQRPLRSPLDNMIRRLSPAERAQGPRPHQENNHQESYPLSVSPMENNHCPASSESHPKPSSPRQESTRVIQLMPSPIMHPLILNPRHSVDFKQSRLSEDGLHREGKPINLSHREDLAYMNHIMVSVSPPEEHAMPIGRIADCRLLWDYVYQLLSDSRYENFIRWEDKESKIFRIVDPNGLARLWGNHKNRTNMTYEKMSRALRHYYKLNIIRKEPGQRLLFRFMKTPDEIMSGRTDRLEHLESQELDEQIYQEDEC
Sequence of ETV1 (P50549 whole entry): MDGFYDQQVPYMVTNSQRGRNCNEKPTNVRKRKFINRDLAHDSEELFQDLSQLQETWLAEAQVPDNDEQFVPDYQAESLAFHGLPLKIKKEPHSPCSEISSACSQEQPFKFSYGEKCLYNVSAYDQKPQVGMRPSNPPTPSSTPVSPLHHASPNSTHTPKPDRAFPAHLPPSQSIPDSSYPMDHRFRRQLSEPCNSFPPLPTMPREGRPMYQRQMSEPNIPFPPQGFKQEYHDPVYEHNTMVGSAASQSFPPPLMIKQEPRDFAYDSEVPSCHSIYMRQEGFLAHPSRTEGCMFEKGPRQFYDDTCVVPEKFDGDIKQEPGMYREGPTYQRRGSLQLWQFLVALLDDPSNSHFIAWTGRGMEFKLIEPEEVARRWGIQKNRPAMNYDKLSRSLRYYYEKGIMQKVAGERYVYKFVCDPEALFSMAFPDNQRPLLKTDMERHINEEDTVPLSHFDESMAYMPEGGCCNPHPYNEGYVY
Sequence of ELF4 (Q99607 whole entry): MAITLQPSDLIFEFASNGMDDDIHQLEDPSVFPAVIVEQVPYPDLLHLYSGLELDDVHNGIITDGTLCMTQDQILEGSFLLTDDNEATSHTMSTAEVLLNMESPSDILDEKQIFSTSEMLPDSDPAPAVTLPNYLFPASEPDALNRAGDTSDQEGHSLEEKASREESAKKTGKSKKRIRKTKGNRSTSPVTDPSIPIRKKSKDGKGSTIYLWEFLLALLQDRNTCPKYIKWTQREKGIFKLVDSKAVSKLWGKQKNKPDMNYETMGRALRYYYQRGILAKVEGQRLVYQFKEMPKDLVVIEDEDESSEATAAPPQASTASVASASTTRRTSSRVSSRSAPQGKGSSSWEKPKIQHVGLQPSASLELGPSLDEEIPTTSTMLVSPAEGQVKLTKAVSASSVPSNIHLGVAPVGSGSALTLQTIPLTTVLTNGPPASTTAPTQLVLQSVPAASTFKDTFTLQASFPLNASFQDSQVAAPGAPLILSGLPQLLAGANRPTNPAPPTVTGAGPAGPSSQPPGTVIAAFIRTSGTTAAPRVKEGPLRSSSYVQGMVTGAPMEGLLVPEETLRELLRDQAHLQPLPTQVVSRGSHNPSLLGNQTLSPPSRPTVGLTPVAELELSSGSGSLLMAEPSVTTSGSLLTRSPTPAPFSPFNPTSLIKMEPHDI
Sequence of ETV5 (P41161 whole entry, the tested form may be a part): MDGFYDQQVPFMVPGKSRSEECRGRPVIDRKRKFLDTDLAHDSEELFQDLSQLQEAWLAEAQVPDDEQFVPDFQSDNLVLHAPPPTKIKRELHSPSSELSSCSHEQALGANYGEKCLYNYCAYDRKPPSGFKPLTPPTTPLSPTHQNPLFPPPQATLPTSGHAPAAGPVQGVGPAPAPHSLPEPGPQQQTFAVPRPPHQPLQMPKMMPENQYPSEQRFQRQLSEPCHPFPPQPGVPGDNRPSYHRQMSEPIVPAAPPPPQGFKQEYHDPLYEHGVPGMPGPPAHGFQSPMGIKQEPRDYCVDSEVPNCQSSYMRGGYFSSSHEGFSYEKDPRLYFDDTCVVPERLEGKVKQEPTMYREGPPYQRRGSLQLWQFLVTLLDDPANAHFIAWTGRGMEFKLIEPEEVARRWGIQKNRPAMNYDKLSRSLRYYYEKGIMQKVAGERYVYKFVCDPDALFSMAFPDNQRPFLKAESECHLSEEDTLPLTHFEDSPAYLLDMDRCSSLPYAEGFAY

As for ACATGG, the binding signal with ETV5 was 1.1 fold enrichment (6-mer frequency, TF over GST control); with SPIC, 1.18 fold enrichment (6-mer frequency, TF over GST control); with ELF4, 1.21 fold enrichment (6-mer frequency, TF over GST control); with ETV1, 1.14 fold enrichment (6-mer frequency, TF over GST control); with ERF, 1.14 fold enrichment (6-mer frequency, TF over GST control); in the assay with ETV3L it was 1.19 fold enrichment (6-mer frequency, TF over GST control). The binding signal with ETS2 was 1.14 fold enrichment (6-mer frequency, TF over GST control); with ELF5, 1.1 fold enrichment (6-mer frequency, TF over GST control); in the assay with ETV3 it was 1.13 fold enrichment (6-mer frequency, TF over GST control); with ETV6 it was 1.14 fold enrichment (6-mer frequency, TF over GST control).
